# Data: PubChem BioAssay (NCATS)
# “And” between values parts separate entries of the source, which are not always exact repeats. Equal values may be shown once. Results filed as inconclusive are left out. The source made the active and inactive calls. Unless noted, calls come from the whole dose curve.
# Test system: not listed separately
# Experiment: qHTS assay for small molecule antagonists of peroxisome proliferator-activated receptor delta signaling (AID 588535; active = well fitted inhibition curve with a large enough effect in the signal ratio, with a control signal flat, not every such curve was filed as active; the % refers to the signal ratio;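 for max response: cells co-treated with a PPAR-delta agonist as stimulator during compound exposure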)
# Conditions: HEK293T PPARd-UAS-bla, beta-lactamase FRET ratio, 18 h; 460 nm channel
# How it was run: (§1)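 Cell-based beta-lactamase assay in antagonist mode: 4000 HEK293T PPAR-delta-UAS-bla cells per well, 5 hr preincubation then 18 hr compound incubation at 37 C. IC50 obtained by Hill equation fitting.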
row,SMILES,max response
1,Brc1ccccc1,10.8%
2,CCOP(=S)(OCC)SCSC(C)(C)C,18.1% and -40.8%
3,Cc1cccc([N+](=O)[O-])c1,12.7% and -9.62%
4,CC(C)(C)OOC(C)(C)C,29.5%
5,C=C(C)C(=O)OCC1CO1 (stereo not given),-13.4%
6,Cc1ccc([N+](=O)[O-])cc1C,-1.38%
7,C=CC(=C)C,-16.7%
8,Cc1ccc2ccccc2c1,14.3%
9,Nc1ccccc1Cl,6.02%
10,Clc1ccc2ccccc2c1,-27.9%
11,OCC1CO1 (stereo not given),-3.17% and 28.4%
12,C=CCOC(=O)c1ccccc1N,8.66%
13,C=CC(N)=O,43.8% and 22.1%
14,CC(C)(c1ccccc1)c1ccc(O)cc1,13%
15,S=C=Nc1cccc2ccccc12,-3.26%
16,Cc1ccccc1N,7.62%
17,NC(=S)Nc1ccccc1,-9.7% and -15%
18,C=C(Cl)Cl,-8.55%
19,ClCBr,36.6%
20,C=CC(=O)OCC,26.1%
21,c1nc[nH]n1,-9.48%
22,O=NN(c1ccccc1)c1ccccc1,35.3%
23,C1CCC2CCCCC2C1 (stereo not given),-10.8%
24,CC(O)CCl (stereo not given),-27.3% and -9.22%

# Target: Peroxisome proliferator-activated receptor delta (Homo sapiens) (UniProt Q03181)
# Sequence (Q03181 whole entry, looked up): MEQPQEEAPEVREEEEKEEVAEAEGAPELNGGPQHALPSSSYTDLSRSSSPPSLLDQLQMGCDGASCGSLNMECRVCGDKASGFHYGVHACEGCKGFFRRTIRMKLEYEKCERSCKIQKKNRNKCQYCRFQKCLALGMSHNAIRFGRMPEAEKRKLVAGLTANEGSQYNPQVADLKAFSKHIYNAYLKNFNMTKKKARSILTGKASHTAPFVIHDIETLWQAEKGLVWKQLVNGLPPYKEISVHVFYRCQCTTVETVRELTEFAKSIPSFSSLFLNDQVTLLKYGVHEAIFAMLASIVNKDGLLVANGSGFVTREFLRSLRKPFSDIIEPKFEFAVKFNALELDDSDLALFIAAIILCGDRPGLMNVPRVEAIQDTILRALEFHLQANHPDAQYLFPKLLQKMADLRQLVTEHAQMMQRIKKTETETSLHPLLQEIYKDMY
# Experiment: as above
# Conditions: HEK293T PPARd-UAS-bla, beta-lactamase FRET ratio, 18 h; series mostly up to 76.7 µM; activity change, negative = inhibition: at the top concentration
# How it was run: as §1
SMILES,Potency,"activity change, negative = inhibition"
CCOP(=S)(OCC)SCSC(C)(C)C,inactive,
Cc1ccc([N+](=O)[O-])cc1C,,19.4% (inactive)
C=CC(=C)C,,-1.2% (inactive)
Cc1ccc2ccccc2c1,,-17% (inactive)
C=CCOC(=O)c1ccccc1N,,-19.6% (inactive)
C=CC(N)=O,inactive,
c1nc[nH]n1,,-15.4% (inactive)
O=NN(c1ccccc1)c1ccccc1,,7.44% (inactive)

# Target: Peroxisome proliferator-activated receptor gamma (Homo sapiens) (UniProt P37231)
# Sequence (P37231 whole entry, looked up): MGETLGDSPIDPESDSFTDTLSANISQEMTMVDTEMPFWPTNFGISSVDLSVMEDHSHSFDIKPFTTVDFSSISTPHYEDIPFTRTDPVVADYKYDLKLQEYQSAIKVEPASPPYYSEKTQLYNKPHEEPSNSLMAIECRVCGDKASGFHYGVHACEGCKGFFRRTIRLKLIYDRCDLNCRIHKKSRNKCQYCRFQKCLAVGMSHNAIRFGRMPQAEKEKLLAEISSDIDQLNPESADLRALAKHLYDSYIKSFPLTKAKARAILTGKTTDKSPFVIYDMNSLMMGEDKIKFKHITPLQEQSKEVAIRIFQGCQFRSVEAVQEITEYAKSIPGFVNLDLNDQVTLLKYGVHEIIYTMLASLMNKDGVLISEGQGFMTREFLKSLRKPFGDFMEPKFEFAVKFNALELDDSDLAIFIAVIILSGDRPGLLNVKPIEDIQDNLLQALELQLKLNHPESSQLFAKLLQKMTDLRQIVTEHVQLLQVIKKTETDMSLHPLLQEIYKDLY
# Experiment: qHTS assay for small molecule agonists of peroxisome proliferator-activated receptor gamma signaling (AID 588536; active = well fitted curve in the direction sought with a large enough effect in the signal ratio, with a control signal flat, not every such curve was filed as active; the % refers to the signal ratio;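 note: 0% = DMSO basal wells and 100% = rosiglitazone at 2 µM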)
# Conditions: HEK293 PPARg-UAS-bla, beta-lactamase ratio, 16 h, percent of rosiglitazone response, DMSO as zero; series mostly up to 76.7 µM; activation: at the top concentration
# How it was run: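 Ratiometric blue/green fluorescence (405 nm excitation; 460 and 530 nm emission) from CCF4-loaded HEK293 reporter cells serves as signal. Exposure to test compounds lasts 16 h at 37 C in medium containing 1% charcoal/dextran-treated serum.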
SMILES,outcome,activation
Brc1ccccc1,inactive,
CCOP(=S)(OCC)SCSC(C)(C)C,inactive,
CCSC(=O)Cl,,1.82% (inactive)
Cc1cccc([N+](=O)[O-])c1,inactive,
Nc1c(Cl)c(Cl)nc(C(=O)O)c1Cl,inactive,
CC(C)(C)OOC(C)(C)C,,0.0542% (inactive)
C=C(C)C(=O)OCC1CO1 (stereo not given),,-1.33% (inactive)
Cc1ccc([N+](=O)[O-])cc1C,inactive,
O=[N+]([O-])c1ccc(Cl)c(Cl)c1,,5.28% (inactive)
C=CC(=C)C,,2.69% (inactive)
Cc1ccc2ccccc2c1,,-0.233% (inactive)
Nc1ccccc1Cl,,-1.18% (inactive)
Clc1ccc2ccccc2c1,,1.43% (inactive)
[O-][Br+2]([O-])O,inactive,
Clc1nc(Cl)nc(Nc2ccccc2Cl)n1,inactive,
OCC1CO1 (stereo not given),inactive,
C=CCOC(=O)c1ccccc1N,,1.91% (inactive)
CC(C)(c1ccccc1)c1ccc(O)cc1,inactive,

SMILES,outcome,activation
CCN(CC)c1ccccc1,,-1.32% (inactive)
S=C=Nc1cccc2ccccc12,,-1.82% (inactive)
O=NN(CCO)CCO,,3.56% (inactive)
C=CCOC(C)=O,,4.7% (inactive)
CCCC(=O)Cl,,8.25% (inactive)
NC(=S)Nc1ccccc1,inactive,
O=C(Cl)/C=C/C(=O)Cl,,0.899% (inactive)
C=C(Cl)Cl,,-0.484% (inactive)
ClCBr,,-0.282% (inactive)
COc1ccc(C=O)cc1OC,inactive,
C=CC(=O)OCC,,-2.03% (inactive)
c1nc[nH]n1,,3.3% (inactive)
c1ccc2c(c1)CCCC2,,0.776% (inactive)
CCCSC(=O)Cl,,2.39% (inactive)
Clc1cccc(C(Cl)(Cl)Cl)n1,inactive,
O=NN(c1ccccc1)c1ccccc1,inactive,
C1CCC2CCCCC2C1 (stereo not given),,2.41% (inactive)
CC(O)CCl (stereo not given),inactive,

# Target: Peroxisome proliferator-activated receptor gamma (Homo sapiens) (UniProt P37231)
# Experiment: qHTS assay for small molecule antagonists of peroxisome proliferator-activated receptor gamma signaling (AID 588537; active = well fitted inhibition curve with a large enough effect in the signal ratio, with a control signal flat, not every such curve was filed as active; the % refers to the signal ratio;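 note: reporter cells co-stimulated with 50 nM rosiglitazone agonist during compound treatment; % of control where 0% means no effect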)
# Conditions: HEK293 PPARg-UAS-bla, beta-lactamase ratio, antagonist mode; series mostly up to 76.8 µM; activity, negative = inhibition: at the top concentration
# How it was run: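 Inhibitors of agonist-stimulated UAS-bla reporter activity were sought in HEK293 cells; rosiglitazone (50 nM) defined full signal and DMSO baseline. Curves fitted to Hill model gave IC50 and efficacy.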
SMILES,Potency,"activity, negative = inhibition"
Brc1ccccc1,inactive,
CCOP(=S)(OCC)SCSC(C)(C)C,,3.89% (inactive)
CCSC(=O)Cl,,7.58% (inactive)
Cc1cccc([N+](=O)[O-])c1,inactive,
Nc1c(Cl)c(Cl)nc(C(=O)O)c1Cl,,-4.16% (inactive)
C=C(C)C(=O)OCC1CO1 (stereo not given),,5.59% (inactive)
Cc1ccc([N+](=O)[O-])cc1C,,12.4% (inactive)
O=[N+]([O-])c1ccc(Cl)c(Cl)c1,,-2.3% (inactive)
C=CC(=C)C,,6.45% (inactive)
Cc1ccc2ccccc2c1,,3.15% (inactive)
Clc1ccc2ccccc2c1,,-6.06% (inactive)
[O-][Br+2]([O-])O,,8.83% (inactive)
Clc1nc(Cl)nc(Nc2ccccc2Cl)n1,inactive,
OCC1CO1 (stereo not given),,6.05% (inactive)
CCCC(=O)Cl,,10.2% (inactive)
NC(=S)Nc1ccccc1,inactive,
O=C(Cl)/C=C/C(=O)Cl,,3.14% (inactive)
C=C(Cl)Cl,,-8.27% (inactive)
ClCBr,,3.57% (inactive)
COc1ccc(C=O)cc1OC,inactive,
C=CC(=O)OCC,,4.62% (inactive)
Clc1cccc(C(Cl)(Cl)Cl)n1,inactive,
O=NN(c1ccccc1)c1ccccc1,inactive,
C1CCC2CCCCC2C1 (stereo not given),,1.05% (inactive)
CC(O)CCl (stereo not given),,-8.39% (inactive)

# Target: Vitamin D3 receptor (Homo sapiens) (UniProt P11473)
# Sequence (P11473 whole entry, looked up): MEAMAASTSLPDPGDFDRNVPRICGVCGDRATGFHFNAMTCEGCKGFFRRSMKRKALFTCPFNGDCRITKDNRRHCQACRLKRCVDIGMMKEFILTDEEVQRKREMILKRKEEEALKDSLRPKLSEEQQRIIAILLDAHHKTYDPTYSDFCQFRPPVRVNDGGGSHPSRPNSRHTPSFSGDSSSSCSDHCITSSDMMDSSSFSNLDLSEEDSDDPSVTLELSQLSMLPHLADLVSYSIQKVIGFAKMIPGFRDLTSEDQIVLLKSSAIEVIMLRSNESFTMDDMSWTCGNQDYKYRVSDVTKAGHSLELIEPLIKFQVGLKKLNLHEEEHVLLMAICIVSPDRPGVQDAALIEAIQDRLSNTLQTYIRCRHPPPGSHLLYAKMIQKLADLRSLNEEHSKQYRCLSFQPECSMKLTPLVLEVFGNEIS
# Experiment: qHTS assay for small molecule antagonists of vitamin D receptor signaling (AID 588541);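 note: receptor activated by calcitriol during compound treatment; % is set by controls: 0 for no effect and ±100 for the full control effect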
# Conditions: HEK293T VDR-UAS-bla, beta-lactamase ratio, antagonist mode; series mostly up to 76.7 µM; activity change, negative = inhibition: at the top concentration
# How it was run: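 Antagonist-mode beta-lactamase reporter assay: HEK293T VDR-UAS-bla cells were exposed to titrated compound alongside 1-alpha,25-dihydroxyvitamin D3 at 3 nM final for 16 h. Values were normalized to the 50 nM agonist control and DMSO basal, with IC50 and efficacy from Hill equation fits.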
SMILES,outcome,"activity change, negative = inhibition"
Brc1ccccc1,inactive,
CCOP(=S)(OCC)SCSC(C)(C)C,inactive,
C=C(C)C#N,inactive,
CCSC(=O)Cl,,1.76% (inactive)
Cc1cccc([N+](=O)[O-])c1,inactive,
C=C(C)C(=O)OCC1CO1 (stereo not given),,-0.553% (inactive)
Cc1ccc([N+](=O)[O-])cc1C,inactive,
O=[N+]([O-])c1ccc(Cl)c(Cl)c1,,4.35% (inactive)
C=CC(=C)C,,7.69% (inactive)
Cc1ccc2ccccc2c1,,-1.42% (inactive)
Nc1ccccc1Cl,,-1.05% (inactive)
Clc1ccc2ccccc2c1,,6.68% (inactive)
[O-][Br+2]([O-])O,inactive,
Clc1nc(Cl)nc(Nc2ccccc2Cl)n1,inactive,
OCC1CO1 (stereo not given),inactive,
C=CCOC(=O)c1ccccc1N,,-3.87% (inactive)

SMILES,outcome,"activity change, negative = inhibition"
C=CC(N)=O,inactive,
CC(C)(c1ccccc1)c1ccc(O)cc1,inactive,
CCN(CC)c1ccccc1,,-2.14% (inactive)
S=C=Nc1cccc2ccccc12,,6.2% (inactive)
N#CCCCl,inactive,
O=NN(CCO)CCO,,-0.369% (inactive)
C=CCOC(C)=O,,-6.85% (inactive)
CCCC(=O)Cl,,13.9% (inactive)
NC(=S)Nc1ccccc1,inactive,
O=C(Cl)/C=C/C(=O)Cl,,-1.58% (inactive)
ClCBr,,1.53% (inactive)
c1nc[nH]n1,,-3.48% (inactive)
c1ccc2c(c1)CCCC2,,-0.234% (inactive)
CCCSC(=O)Cl,,-6.41% (inactive)
C1CCC2CCCCC2C1 (stereo not given),,-0.889% (inactive)
CC(O)CCl (stereo not given),inactive,
